# Experimental data from PubChem BioAssay AID1159580 (chemical genetic matrix, 2015).
# In all, about 5,500 compounds went through this assay and about 2,000 (36%) were called active. Not shown: some 18% with an inconclusive outcome. The list shows a part of the results. Unmarked numbers belong to inactive results. Cut-off read from the data, not from the text of the source: active = normalized growth mostly below about 0.91 (no sharp cut-off); inconclusive = no clear call, values can overlap the other calls; inactive = mostly above about 0.92.
# Assay: chemical genetic growth profiling, strain panel (AID 1159580);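 note: tested at 20 µM; growth read once vehicle control cultures reached saturation at 30 °C; 1 = growth at the plate median or of vehicle wells; lower values mean less growth of the strain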
# Settings: S. cerevisiae deletion strains, growth OD
compound,measurement,setting,value
Cn1c(CSCCOc2ccccc2)nnc1SCc1ccc(Cl)cc1Cl,normalized growth,"locus YAR019C, strain CDC15, stronger effect = lower value",0.985
same,normalized growth,"locus YBL105C, strain PKC1, stronger effect = lower value",0.982
same,normalized growth,"locus YBR135W, strain CKS1, stronger effect = lower value",0.98
same,normalized growth,"locus YBR136W, strain MEC1, stronger effect = lower value",0.98
same,normalized growth,"locus YBR160W, strain CDC28, stronger effect = lower value",0.98
same,normalized growth,"locus YDL017W, strain CDC7, stronger effect = lower value",0.986
same,normalized growth,"locus YDL028C, strain MPS1, stronger effect = lower value",0.992
same,normalized growth,"locus YDL101C, strain DUN1, stronger effect = lower value",0.995
same,normalized growth,"locus YDL108W, strain KIN28, stronger effect = lower value",0.986
same,normalized growth,"locus YDL132W, strain cdc53, stronger effect = lower value",0.968
same,normalized growth,"locus YDL214C, strain PRR2, stronger effect = lower value",0.984
same,normalized growth,"locus YDR052C, strain DBF4, stronger effect = lower value",0.982
same,normalized growth,"locus YDR054C, strain cdc34, stronger effect = lower value",0.985
same,normalized growth,"locus YDR226W, strain ADK1, stronger effect = lower value",0.971
same,normalized growth,"locus YDR477W, strain SNF1, stronger effect = lower value",1.02
same,normalized growth,"locus YER123W, strain YCK3, stronger effect = lower value",0.98
same,normalized growth,"locus YER133W, strain GLC7, stronger effect = lower value",1
same,normalized growth,"locus YFL009W, strain cdc4, stronger effect = lower value",0.983
same,normalized growth,"locus YFL029C, strain CAK1, stronger effect = lower value",0.99
same,normalized growth,"locus YFR003C, strain YPI1, stronger effect = lower value",0.987
same,normalized growth,"locus YFR019W, strain FAB1, stronger effect = lower value",0.946
same,normalized growth,"locus YFR028C, strain CDC14, stronger effect = lower value",0.989
same,normalized growth,"locus YGR040W, strain KSS1, stronger effect = lower value",1.01
same,normalized growth,"locus YGR052W, strain FMP48, stronger effect = lower value",1.12
same,normalized growth,"locus YGR092W, strain DBF2, stronger effect = lower value",0.984
same,normalized growth,"locus YHR030C, strain SLT2, stronger effect = lower value",0.829 (active)
same,normalized growth,"locus YHR079C, strain IRE1, stronger effect = lower value",0.97
same,normalized growth,"locus YHR082C, strain KSP1, stronger effect = lower value",1.02
same,normalized growth,"locus YHR205W, strain SCH9, stronger effect = lower value",0.969
same,normalized growth,"locus YIL147C, strain SLN1, stronger effect = lower value",0.985
same,normalized growth,"locus YJL095W, strain BCK1, stronger effect = lower value",0.911
same,normalized growth,"locus YJL128C, strain PBS2, stronger effect = lower value",0.905
same,normalized growth,"locus YJL157C, strain FAR1, stronger effect = lower value",1.01
same,normalized growth,"locus YJR016C, strain ILV3, stronger effect = lower value",0.982
same,normalized growth,"locus YJR066W, strain TOR1 (second series), stronger effect = lower value",0.977
same,normalized growth,"locus YJR066W, strain TOR1, stronger effect = lower value",0.995
same,normalized growth,"locus YKL048C, strain ELM1, stronger effect = lower value",0.963
same,normalized growth,"locus YKL067W, strain YNK1, stronger effect = lower value",0.994
same,normalized growth,"locus YKL101W, strain HSL1, stronger effect = lower value",0.981
same,normalized growth,"locus YKL193C, strain SDS22, stronger effect = lower value",0.998
same,normalized growth,"locus YKL203C, strain TOR2, stronger effect = lower value",1.07
same,normalized growth,"locus YLR113W, strain HOG1, stronger effect = lower value",1
same,normalized growth,"locus YLR133W, strain CKI1, stronger effect = lower value",0.982
same,normalized growth,"locus YLR403W, strain SFP1, stronger effect = lower value",1.01
same,normalized growth,"locus YML070W, strain DAK1, stronger effect = lower value",1
same,normalized growth,"locus YMR001C, strain CDC5, stronger effect = lower value",0.988
same,normalized growth,"locus YMR205C, strain PFK2 (second series), stronger effect = lower value",0.994
same,normalized growth,"locus YMR277W, strain FCP1, stronger effect = lower value",0.989
same,normalized growth,"locus YNL006W, strain LST8, stronger effect = lower value",0.99
same,normalized growth,"locus YNL020C, strain ARK1, stronger effect = lower value",0.974
same,normalized growth,"locus YNL161W, strain CBK1, stronger effect = lower value",0.98
same,normalized growth,"locus YNL183C, strain NPR1, stronger effect = lower value",0.996
same,normalized growth,"locus YNL207W, strain RIO2, stronger effect = lower value",1
same,normalized growth,"locus YNL222W, strain SSU72, stronger effect = lower value",0.984
same,normalized growth,"locus YNL307C, strain MCK1 (second series), stronger effect = lower value",0.96
same,normalized growth,"locus YOL078W, strain AVO1, stronger effect = lower value",0.994
same,normalized growth,"locus YOL136C, strain PFK27, stronger effect = lower value",0.988
same,normalized growth,"locus YOR061W, strain CKA2, stronger effect = lower value",1
same,normalized growth,"locus YOR119C, strain RIO1, stronger effect = lower value",1.14
same,normalized growth,"locus YOR231W, strain MKK1, stronger effect = lower value",0.992
same,normalized growth,"locus YOR329C, strain SCD5, stronger effect = lower value",0.986
same,normalized growth,"locus YPL031C, strain PHO85, stronger effect = lower value",1.03
same,normalized growth,"locus YPL153C, strain RAD53, stronger effect = lower value",1.03
same,normalized growth,"locus YPL204W, strain HRR25, stronger effect = lower value",1.04
same,normalized growth,"locus YPL209C, strain IPL1, stronger effect = lower value",0.99
same,normalized growth,"locus YPL256C, strain CLN2, stronger effect = lower value",0.979
same,normalized growth,"locus YPR025C, strain CCL1, stronger effect = lower value",0.986
same,normalized growth,"locus YPR106W, strain ISR1, stronger effect = lower value",0.982
same,normalized growth,"locus YPR111W, strain DBF20, stronger effect = lower value",0.969
same,normalized growth,"strain NNK1, stronger effect = lower value",0.983
same,normalized growth,"strain TSCII, stronger effect = lower value",0.988
